A selection: hits, their analogues and other compounds. The true share with any hit is near 3.3%.
Sm TGR inh = qHTS Assay for the Inhibitors of Schistosoma Mansoni Peroxiredoxins | Schistosoma mansoni thioredoxin glutathione reductase (TGR), Q962Y6 | purified TGR, DTNB reduction, TNB absorbance 405 nm | Potency, µM (doses to about 114 µM), for the others: top-dose activity change, negative = inhibition, most hits filed as inhibitors | hit rate 3% among 360,000 | AID 485364, 2010; further: nearly all actives have a fitted effect of over 60% in size
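Kinetic colorimetric format: TGR-catalysed, NADPH-driven DTNB reduction monitored via TNB absorbance. Enzyme dispensed at 20 nM; compound exposure 15 min at room temperature before reaction start.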
TbPYK inhibitor = qHTS of Trypanosoma Brucei Inhibitors; pyruvate kinase (Trypanosoma brucei), Q57TT1; TbPYK enzyme, Kinase-Glo Plus ATP luminescence, 45 min; Potency, µM (doses to about 76.8 µM), for the others: at the top dose activity, negative = inhibition, usual class: inhibitors; hit rate 0.12% among 410,000; AID 624173, 2012; further: nearly all actives have a fitted effect of over 50% in size
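TbPYK + substrate in 50 mM TEA pH 7.2, 100 mM KCl, 10 mM MgCl2, 0.05% BSA, 0.01% Tween-20; cpd pinned; ADP 130 uM final; 45 min RT; Kinase-Glo Plus 10 min; luminescence endpoint.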
RE007 growth inh = qHTS Assay for Inhibitors of the HIV-1 protein Vpr | S. pombe RE007 Vpr strain, BacTiter-Glo ATP luminescence, 24 h | Potency, µM (titrated, usually from 92.2 µM), inactives show top-dose activity change, negative = less growth, usual class: inhibitors | hit rate 0.21% among 360,000; active means well fitted falling curve with a large enough effect; inconclusive means small, poorly fitted or top-dose-only effect; inactive means no such curve, though single readings can be large or run the other way; further: nearly all actives have a fitted effect of over 50% in size
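Fission yeast strain RE007, carrying one chromosomally integrated HIV-1 vpr copy, was seeded at OD 0.01 in PMG+AL medium with 23 nL pinned compound. After 24 h at 30 °C and 99% humidity, viability was read by BacTiter-Glo luminescence.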
FBPA Giardia inh = qHTS Assay for Inhibitors of Fructose-1,6-bisphosphate Aldolase from Giardia Lamblia; purified Giardia FBPA; Potency, µM (highest dose often 59.6 µM), for the others: at the highest dose activity, negative = inhibition, actives largely listed as inhibitors; hit rate 0.71% among 290,000; AID 2451, 2010; further: nearly all actives have a fitted effect of over 55% in size
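Giardia FBPA (40 nM reagent) was preincubated 10 min at RT with compound (up to 57.5 uM final), then substrate plus GAPDH/TPI/NAD/arsenate coupling system with diaphorase/resazurin was added; resorufin fluorescence (525/598 nm) was read after 20 min.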
LmPK inh = qHTS Assay for Inhibitors of Leishmania Mexicana Pyruvate Kinase (LmPK); Potency, µM (series often up to 57.5 µM), for the others: at the top dose activity change, negative = inhibition, actives largely listed as inhibitors; purified LmPK, Kinase-Glo ATP luminescence, 1 h; hit rate 0.37% among 290,000; AID 1721, 2009; Q27686
Target sequence (Q27686 whole entry, looked up): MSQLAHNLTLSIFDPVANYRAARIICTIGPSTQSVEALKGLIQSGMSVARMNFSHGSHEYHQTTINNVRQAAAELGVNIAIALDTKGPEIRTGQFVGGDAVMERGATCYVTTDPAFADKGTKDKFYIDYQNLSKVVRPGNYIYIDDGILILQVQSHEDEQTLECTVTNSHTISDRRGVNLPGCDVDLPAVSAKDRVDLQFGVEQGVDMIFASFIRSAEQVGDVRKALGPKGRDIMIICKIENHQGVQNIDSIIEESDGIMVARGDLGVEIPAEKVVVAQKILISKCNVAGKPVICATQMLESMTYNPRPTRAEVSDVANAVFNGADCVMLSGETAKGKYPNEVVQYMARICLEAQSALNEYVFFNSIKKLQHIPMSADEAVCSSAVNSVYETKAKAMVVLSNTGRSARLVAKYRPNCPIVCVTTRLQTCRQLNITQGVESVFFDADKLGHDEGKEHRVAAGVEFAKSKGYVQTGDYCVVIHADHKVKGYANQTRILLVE
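In 50 mM imidazole pH 7.2 with 7 mM MgCl2, LmPK (0.1 nM) turned over PEP (0.5 mM) and ADP (0.1 mM) for 1 h at room temperature. Luciferase read-out of ATP.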
* = called active by the depositor; ? = inconclusive; · = no result shown; [ ] = another dose, or the depositor's remark. Unless noted, the call rests on the fitted dose curve; in most records, active means well fitted curve in the direction sought with a large enough effect; inconclusive means small, poorly fitted or top-dose-only effect, or another doubt; inactive means no such curve, though single readings can be large; an effect the other way counts as inactive or inconclusive. On the % scale 0 is the no-effect control and ±100 the full control effect; potency means the concentration at half of the fitted maximal effect.

SMILES	Sm TGR inh	TbPYK inhibitor	RE007 growth inh	FBPA Giardia inh	LmPK inh
CCSc1ccccc1C(=O)n1nnc2ccccc21	20µM*	-6%	21%	-2%	-1%
O=C(NNc1ccc([N+](=O)[O-])cc1)c1ccccc1Cl	?	2%	57%	-5%	1%
COc1ccc2cc(C=NS(=O)(=O)c3ccc(C)cc3)n(C)c2c1	-10%	5%	-8%	·	·
O=C(NCc1ccco1)c1ccc(-c2cccc(Cl)c2)o1	32µM*	22%	-10%	-3%	9%
CC[N+](C)(CC)CCCCOc1ccc2c(c1)C(=O)c1cc(OCCCC[N+](C)(CC)CC)ccc1-2	5.6µM*	?	?	-18%	-1%
CN(C[C@H](Cc1ccccc1)N(C[C@H](c1ccccc1)N(CCc1ccccc1)N=O)N=O)N=O	13µM*	-3%	10%	-2%	7%
Cc1cc(C(F)(F)F)nn1Cc1ccc(C(=O)NCc2ccco2)o1	11µM*	-9%	6%	-2%	0%
COC(=O)c1ccccc1NC(=O)c1ccc(COc2cccc3ccccc23)o1	56µM*	1%	-6%	?	0%
CCCn1c(NCc2ccc3c(c2)OCO3)nc2ccccc21	89µM*	2%	15%	5%	-4%
Cc1ccccc1CS(=O)(=O)Cc1ccc(C(=O)NCc2ccccn2)o1	13µM*	-4%	-7%	-1%	-4%
CC1CC(C)CN(C(=O)c2ccc(-c3ccc([N+](=O)[O-])cc3)o2)C1 (stereo unspecified)	3.2µM*	-19%	?	·	·
Nc1ncnc2oc(-c3ccco3)c(-c3ccco3)c12	10µM*	-16%	3%	?	11%
COc1ccc(/C=C2\SC(=O)NC2=S)cc1OC	18µM*	-8%	-21%	-1%	-3%
CCCCn1c(NCc2ccc3c(c2)OCO3)nc2ccccc21	0%	5%	-7%	-6%	7%
Cc1cc(C)c2[nH]c(=O)c(CN(CC3CCCO3)C(=S)NCc3ccco3)cc2c1 (stereo unspecified)	-5%	10%	9%	0%	6%
Cc1ccc(N)c(C)c1	-2%	1%	11%	·	·
Cc1cccc(NC(=O)c2cccnc2)c1	2%	3%	3%	8%	-6%
CN(C[C@H](c1ccccc1)N(C[C@H](Cc1ccccc1)N(CCc1ccccc1)N=O)N=O)N=O	?	2%	-6%	0%	0%
CN(CCC#N)c1ccc(C=C(C#N)c2cccc(C(F)(F)F)c2)cc1	·	3%	-6%	·	·
O=C(c1ccc(-c2ccc([N+](=O)[O-])cc2)o1)N1CCCCC1	45µM*	-9%	-16%	-2%	-10%
COC(=O)[C@@]12CCCN1[C@H](c1ccc(-c3ccc(OC)cc3)cc1)[C@@H]1C(=O)N(C)C(=O)[C@@H]12	-29%	10%	-1%	·	·
COc1cccc(Cn2c(=O)c(CCc3ccccc3)nc3cncnc32)c1	·	·	·	-6%	·
COc1ccc(-c2noc(CCC(=O)NCCCN3CCC(C)CC3)n2)cc1	1%	-6%	-6%	-1%	3%
CN1CCN(C(=O)Nc2ccccc2CC[N+](=O)[O-])CC1	32µM*	-1%	22%	-9%	-3%
Cc1cccc(CNc2cc(-c3cccc(NS(C)(=O)=O)c3)ncn2)c1	·	·	·	-6%	·
SMILES	Sm TGR inh	TbPYK inhibitor	RE007 growth inh	FBPA Giardia inh	LmPK inh
CC1(C)Cc2c(sc(NC(=O)C(=O)N3CCCC3)c2C#N)CO1	-3%	-2%	-14%	-14%	0%
CC1CCC(NC(=O)COC(=O)c2ccc3ncsc3c2)CC1 (stereo unspecified)	-17%	0%	-8%	·	·
COc1ccc(/C=C2\N=C(C)OC2=O)cc1OC	16µM*	1%	-5%	0%	-5%
Cc1ccc(N=Nc2cc(C)ccc2N)cc1	0%	-22%	-26%	-1%	14µM*
CCOc1ccc(/C=C2\SC(=S)N(C)C2=O)cc1OC	0%	-13%	8%	-2%	3%
COc1ccc(/C=C2/SC(c3ccc(C)cc3)=NC2=O)cc1OC	-36%	?	1%	?	?
O=C(c1ccc2c(c1)OCO2)n1nnc2ccccc21	10µM*	·	·	-9%	8%
Cc1ccccc1CS(=O)(=O)Cc1ccc(C(=O)NCc2ccc(F)cc2)o1	-23%	-3%	·	·	·
Cc1cc(C)c2[nH]c(=O)c(CN(Cc3ccco3)C(=O)C3CCCO3)cc2c1 (stereo unspecified)	25µM*	1%	-2%	-3%	5%
CC[N+](CC)(CC)CCOc1ccc(/C=C\c2ccccc2)cc1	·	·	·	0%	·
Cc1cc(C)c2cc(CN(CC3CCCO3)C(=S)NCc3ccco3)c(=O)[nH]c2c1 (stereo unspecified)	-28%[57.1 µM]	-8%	-8%	-1%	-4%
COc1ccc(/C=C2\SC(c3ccc(C)cc3)=NC2=O)cc1OC	-17%	8.9µM*	0%	?	?
Cc1cc(C)c2cc(CN(Cc3ccco3)C(=O)NCc3ccccc3)c(=O)[nH]c2c1	50µM*	4%	-9%	1%	2%
Cc1cc(=O)oc2c(N)nccc12	·	?	-10%	·	·
COc1ccc(C(=O)n2nnc3ccccc32)cc1OC	6.3µM*	-4%	-7%	-14%	-1%
CC[N+](CC)(CC)CCCCOc1ccc2c(c1)C(=O)c1cc(OCCCC[N+](CC)(CC)CC)ccc1-2	20µM*	-10%	-27%	-9%	-3%
CC1(C(=O)c2ccccc2)C2c3c(ccc4ccccc34)OC(=O)C21C(=O)N1CCOCC1 (stereo unspecified)	1%	5%	-3%	-2%	-2%
CCOc1ccc(/C=C2\SC(=S)NC2=O)cc1OC	-8%	-10%	-23%	8%	14µM*
COc1ccc(/C=C2\N=C(C)OC2=O)cc1OC(C)=O	?	-2%	7%	-2%	2%
CCOc1cc(/C=C2\N=C(C)OC2=O)cc(Br)c1OCC(=O)OC	25µM*	-8%	-2%	5%	-1%
O=C(c1ccncc1)N(Cc1ccco1)Cc1cc2ccccc2[nH]c1=O	-36%	0%	-4%	-6%	2%
O=C(NC(NNc1ccc([N+](=O)[O-])cc1)(C(F)(F)F)C(F)(F)F)c1ccc(Cl)cc1	22µM*	-23%	2%	-22%	-10%
C[Si](C)(C)O[Si](C)(C)C	·	-7%	·	·	·
COc1ccc(/C=C(/C#N)c2nc(-c3ccc(-c4ccccc4)cc3)cs2)cc1OC	-13%	-3%	·	·	·
COc1ccc(N/C(=C(/C(Cl)=C(Cl)Cl)[N+](=O)[O-])n2nnc3ccccc32)cc1OC	22µM*	·	·	?	1%
Cc1cccc2cc(CN(Cc3ccco3)C(=O)c3ccncc3)c(=O)[nH]c12	32µM*	-3%	-2%	1%	-1%
